Data: PubChem BioAssay (NCATS)
“And” between values parts separate entries of the source, which are not always exact repeats. Equal values may be shown once. Records with an inconclusive call do not appear. More than one record can exist for a structure, and the calls need not agree. The source made the active and inactive calls. The call rests on the fitted dose curve; in most records, active means well fitted inhibition curve with a large enough effect; inconclusive means small, poorly fitted or top-dose-only effect; inactive means flat fitted curve, though single readings scatter.

What was measured:
HaCat [1] = assay: Cytotoxic Profiling of Annotated Libraries Using Quantitative High-Throughput Screening (AID 1296008); conditions: Five cell lines viability, CellTiter-Glo ATP luminescence, 48-72 h; max response: stronger effect = lower value
Outline: (§1)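 Compounds were pin-transferred onto cells and incubated 48 or 72 hr at 37 degree Celsius, 95% humidity. CellTiter-Glo was added, plates sat 10 min at room temperature, then ATP-coupled luminescence was imaged as the viability read-out.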

KB-3-1 = assay: as above; conditions: Five cell lines viability, CellTiter-Glo ATP luminescence, 48-72 h; max response: stronger effect = lower value
Outline: as §1

HACAT [2] = assay: qHTS assay to identify novel small-molecules to repurpose for Merkel cell carcinoma treatment (AID 1296009); conditions: MCC and control cell lines, CellTiter-Glo viability, 72 h; at 44.8 µM (top of the series) unless noted
Outline: (§2)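 qHTS format: cells treated with library compounds in DMSO across 8 (NPC) or 11 (MIPE) concentrations. Readout after 72 hr at 37 degree celsius was CellTiter-Glo luminescence.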

MCC-13 = assay: as above; conditions: MCC and control cell lines, CellTiter-Glo viability, 72 h; series mostly up to 46 µM
Outline: as §2

MKL-1 = assay: as above; conditions: MCC and control cell lines, CellTiter-Glo viability, 72 h; series mostly up to 46 µM
Outline: as §2

NIH3T3 [3] = assay: Cytotoxic Profiling of Annotated Libraries Using Quantitative High-Throughput Screening (AID 1296008); conditions: Five cell lines viability, CellTiter-Glo ATP luminescence, 48-72 h; max response: stronger effect = lower value
Outline: as §1

MCC-26 = assay: qHTS assay to identify novel small-molecules to repurpose for Merkel cell carcinoma treatment (AID 1296009); conditions: MCC and control cell lines, CellTiter-Glo viability, 72 h; series mostly up to 46 µM
Outline: as §2

MKL-2 = assay: as above; conditions: MCC and control cell lines, CellTiter-Glo viability, 72 h; series mostly up to 46 µM
Outline: as §2

NIH3T3 [4] = assay: as above; conditions: MCC and control cell lines, CellTiter-Glo viability, 72 h; at 44.8 µM (top of the series) unless noted
Outline: as §2

HEK293T = assay: as above; conditions: MCC and control cell lines, CellTiter-Glo viability, 72 h; at 44.8 µM (top of the series)
Outline: as §2
Further: nearly all actives have a fitted effect of over 60% in size.
On the % scale 0 is the no-effect control and ±100 the full control effect; potency means the concentration at half of the fitted maximal effect.

Cc1cccc(-c2[nH]c(C(C)(C)C)nc2-c2ccc3nccnc3c2)n1
inactive: outcome (HaCat [1]) | outcome (HACAT [2]) | Potency (MCC-13)
active: Potency (KB-3-1) 14.8 µM | Potency (MKL-1) 2.64 µM

CCn1c(-c2nonc2N)nc2cnc(Oc3cccc(NC(=O)c4ccc(OCCN5CCOCC5)cc4)c3)cc21
inactive: max response (HaCat [1]) -18.5% | Potency (MCC-26) | Potency (MKL-2)
active: Potency (KB-3-1) 5.9 µM | Potency (NIH3T3 [3]) 14.8 µM

Cc1cccc(-c2nn(C(=S)Nc3ccccc3)cc2-c2ccnc3ccccc23)n1
inactive: max response (HaCat [1]) -21.4% | max response (KB-3-1) -23.5% | Potency (MCC-13) | Potency (MCC-26) | Potency (MKL-1) | Potency (MKL-2)

Cc1cnc(Nc2ccc(OCCN3CCCC3)cc2)nc1Nc1cccc(S(=O)(=O)NC(C)(C)C)c1
inactive: max response (KB-3-1) 5.89% | outcome (NIH3T3 [3]) | Potency (MCC-13) | Potency (MCC-26) | Potency (MKL-1) | outcome (NIH3T3 [4])
active: Potency (KB-3-1) 6.51 µM

COc1ccc2c3n(c(=NC(=O)c4cccnc4)nc2c1OC)CCN3
inactive: max response (KB-3-1) -17.8% | Potency (MCC-13) | Potency (MCC-26) | Potency (MKL-1) | Potency (MKL-2)
active: Potency (HaCat [1]) 10.5 µM

CCCS(=O)(=O)Nc1ccc(F)c(C(=O)c2c[nH]c3ncc(-c4ccc(Cl)cc4)cc23)c1F
inactive: max response (HaCat [1]) -13.3% | max response (KB-3-1) 4.09% | Potency (MCC-13) | Potency (MCC-26) | Potency (MKL-1) | Potency (MKL-2)

Cc1cc(Nc2nc(N[C@@H](C)c3ncc(F)cn3)ncc2Cl)n[nH]1
active: Potency (HaCat [1]) 6.51 µM | Potency (NIH3T3 [3]) 8.2 µM
inactive: Potency (MCC-13) | Potency (MCC-26)

Cc1cc(-c2ccc(CC(=O)Nc3ccc(-c4cccnc4)cc3)cc2)ccn1
inactive: outcome (HaCat [1]) | outcome (HACAT [2]) | Potency (MCC-13) | Potency (MCC-26) | Potency (MKL-1)

C[C@H](NC(=O)Cc1cc(F)cc(F)c1)C(=O)N[C@@H]1C(=O)N(C)c2ccccc2-c2ccccc21
inactive: max response (KB-3-1) 1.83% | outcome (KB-3-1) | max response (NIH3T3 [3]) -12.2% and -1.62% | outcome (HACAT [2]) | Potency (MCC-13) | Potency (MCC-26) | Potency (MKL-1)

COc1ccccc1[C@H](c1cccc2ccccc12)[C@@](C)(C#N)C(=O)N1CCC(c2cccc(C(F)(F)F)c2)CC1
inactive: max response (HaCat [1]) -11.9% | Potency (MCC-13) | Potency (MCC-26)

Cc1n[nH]c(C)c1Cc1sc2c(c1C(=O)N1C[C@H](O)CO1)c(=O)n(C)c(=O)n2CC(C)C
inactive: max response (HaCat [1]) -3.78% and -14.4% | outcome (KB-3-1) | Potency (MCC-13) | Potency (MCC-26) | Potency (MKL-1) | Potency (MKL-2)

CC(=O)NC(C)c1ccc(Oc2ccc(OC(C)C)cc2)cc1 (configuration not stated)
inactive: max response (HaCat [1]) -3.76% | max response (KB-3-1) 7.61% | Potency (MCC-13) | Potency (MCC-26) | Potency (MKL-1)

O=c1ncn2nc(Sc3ccc(F)cc3F)ccc2c1-c1c(Cl)cccc1Cl
inactive: max response (HaCat [1]) -4.37% | max response (KB-3-1) -0.339% | Potency (MCC-13) | Potency (MCC-26) | Potency (MKL-1) | Potency (MKL-2)

CN[C@@H](C)C(=O)N[C@H]1CCCC[C@H]2CC[C@@H](C(=O)N[C@@H](c3ccccc3)c3cn(CCCCc4ccc(CCCCn5cc([C@@H](NC(=O)[C@@H]6CC[C@@H]7CCCC[C@H](NC(=O)[C@H](C)NC)C(=O)N76)c6ccccc6)nn5)cc4)nn3)N2C1=O
active: Potency (MKL-1) 23.5 µM | Potency (MKL-2) 9.35 µM
inactive: outcome (HaCat [1]) | outcome (NIH3T3 [3]) | outcome (HACAT [2]) | outcome (HEK293T) | Potency (MCC-13) | Potency (MCC-26) | outcome (NIH3T3 [4])

CCCCCCCc1ccc(CCc2cccc(O)c2C(=O)O)cc1
inactive: outcome (HaCat [1]) | outcome (HACAT [2]) | Potency (MCC-13) | Potency (MCC-26) | Potency (MKL-1) | Potency (MKL-2)

Cc1c(C)c2c(c(C)c1O)CCC(C)(COc1ccc(CC3SC(=O)NC3=O)cc1)O2 (configuration not stated)
inactive: max response (KB-3-1) -2.71% and -9.42% | max response (NIH3T3 [3]) -1.07% | outcome (NIH3T3 [3]) | outcome (HACAT [2]) | outcome (HEK293T) | Potency (MCC-13) | Potency (MCC-26) | Potency (MKL-1) | Potency (MKL-2) | outcome (NIH3T3 [4])

Cc1ccccc1C(C(=O)NC1CCCC1)N(C(=O)Cn1cnc2ccccc21)c1cccc(F)c1 (configuration not stated)
inactive: max response (KB-3-1) 7.7% | outcome (NIH3T3 [3]) | outcome (HACAT [2]) | Potency (MCC-13) | Potency (MCC-26) | Potency (MKL-1) | Potency (MKL-2) | outcome (NIH3T3 [4])

CC[C@H](Nc1ncnc2nc[nH]c12)c1nc2cccc(F)c2c(=O)n1-c1ccccc1
inactive: outcome (KB-3-1) | max response (NIH3T3 [3]) -27.5% | Potency (MCC-13) | Potency (MCC-26) | Potency (MKL-1)

Clc1ccc(Nc2nnc(Cc3ccncc3)c3ccccc23)cc1
inactive and 13.3 µM (active): Potency (MKL-2)
inactive: max response (KB-3-1) -8.03% and 60.3% | max response (NIH3T3 [3]) -1.18% and -1.64% | outcome (HACAT [2]) | Potency (MCC-13) | Potency (MCC-26)

COc1ccc(-c2oc3cc(OC)ccc3c2C(=O)c2ccc(C#N)cc2)cc1
inactive: outcome (KB-3-1) | outcome (NIH3T3 [3]) | outcome (HACAT [2]) | outcome (HEK293T) | Potency (MCC-13) | Potency (MCC-26) | Potency (MKL-1) | outcome (NIH3T3 [4])

Cc1cc([C@@H](C)Nc2ccccc2C(=O)O)c2nc(N3CCOCC3)cc(=O)n2c1
inactive: Potency (MCC-13) | Potency (MKL-1)
active: Potency (NIH3T3 [3]) 12.1 µM

CCC(C)n1ncn(-c2ccc(N3CCN(c4ccc(OC[C@H]5CO[C@](Cn6cncn6)(c6ccc(Cl)cc6Cl)O5)cc4)CC3)cc2)c1=O (some centres not stated)
inactive: max response (KB-3-1) -3.28% and -9.44% and -24.5% | max response (NIH3T3 [3]) -7.51% | outcome (HACAT [2]) | Potency (MCC-13) | Potency (MCC-26) | Potency (MKL-1) | Potency (MKL-2)

CCOC(=O)N[C@@H]1CC[C@@H]2[C@@H](C1)C[C@H]1C(=O)O[C@H](C)[C@H]1[C@@H]2C=Cc1ccc(-c2cccc(F)c2)cn1
inactive: max response (NIH3T3 [3]) -8.03% | Potency (MCC-13) | Potency (MCC-26) | Potency (MKL-1)
active: Potency (MKL-2) 20.9 µM

O=C(Nc1ccc(F)c(C(F)(F)F)c1)Nc1nnc(-c2ccncc2)s1
inactive: max response (KB-3-1) -7.12% and -14.7% | max response (NIH3T3 [3]) -1.83% | outcome (NIH3T3 [3]) | outcome (HACAT [2]) | Potency (MCC-13) | Potency (MCC-26) | Potency (MKL-1) | Potency (MKL-2) | outcome (NIH3T3 [4])
